# Data published in PubChem BioAssay (NCATS).
# Inconclusive results are not listed. The source made the active and inactive calls. Calls come from the whole dose curve; as a rule, active = well fitted inhibition curve with a large enough effect; inconclusive = small, poorly fitted or top-dose-only effect; inactive = flat fitted curve, though single readings scatter.
# Target: Ubiquitin carboxyl-terminal hydrolase 1 (Homo sapiens) (UniProt O94782)
# Assay: Inhibitors of USP1/UAF1: Pilot qHTS (AID 504865); note: nearly all actives have a fitted effect of over 35% in size;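 for activity change, negative = inhibition: rhodamine fluorescence freed from ubiquitin-rhodamine substrate followed over time; top concentration of the series differs between compounds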
# Settings: purified USP1/UAF1, Ub-rhodamine cleavage fluorescence; series mostly up to 114 µM; activity change, negative = inhibition: at the top concentration
# Procedure, shortened: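 In 50mM HEPES pH 7.8 containing 0.5mM EDTA, 1mM TCEP, 0.1 mg/ml BSA and 0.01% Tween-20, 1nM USP1/UAF1 is exposed to compound for 15 min, then Ub-Rho (150nM final) is added and fluorescence is read over time.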
# % is set by controls: 0 for no effect and ±100 for the full control effect; potency is the fitted concentration of half-maximal effect.
# Chain of Ubiquitin carboxyl-terminal hydrolase 1 (Homo sapiens) (O94782 whole entry, looked up): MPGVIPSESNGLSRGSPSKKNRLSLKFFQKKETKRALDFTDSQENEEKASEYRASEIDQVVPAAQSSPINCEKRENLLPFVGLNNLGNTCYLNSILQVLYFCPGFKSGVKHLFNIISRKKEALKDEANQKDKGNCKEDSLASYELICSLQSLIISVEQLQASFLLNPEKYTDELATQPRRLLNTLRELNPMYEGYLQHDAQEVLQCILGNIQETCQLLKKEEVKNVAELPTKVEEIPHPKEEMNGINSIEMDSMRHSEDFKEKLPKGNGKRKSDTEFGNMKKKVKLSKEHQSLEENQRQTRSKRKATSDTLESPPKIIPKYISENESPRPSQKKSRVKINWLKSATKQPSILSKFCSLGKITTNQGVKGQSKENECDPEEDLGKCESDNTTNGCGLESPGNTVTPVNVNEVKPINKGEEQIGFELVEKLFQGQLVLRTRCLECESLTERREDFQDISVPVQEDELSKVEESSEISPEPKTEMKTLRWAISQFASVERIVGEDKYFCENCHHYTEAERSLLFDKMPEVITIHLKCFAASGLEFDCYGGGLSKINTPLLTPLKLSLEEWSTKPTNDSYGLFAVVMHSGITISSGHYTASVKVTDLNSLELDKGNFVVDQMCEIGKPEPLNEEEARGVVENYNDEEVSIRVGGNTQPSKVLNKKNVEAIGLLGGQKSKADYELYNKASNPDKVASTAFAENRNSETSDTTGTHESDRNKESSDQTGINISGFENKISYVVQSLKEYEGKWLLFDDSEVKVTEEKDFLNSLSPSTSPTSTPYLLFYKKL
Compound,"activity change, negative = inhibition",Potency
O=C(CCCN1CCC(C(=O)c2ccc(F)cc2)CC1)c1ccc(F)cc1,-8.71% (inactive),
CCN(CC)C(=O)c1cccnc1,-4.35% (inactive),
FCOC(C(F)(F)F)C(F)(F)F,3.06% (inactive),
CC1CC(O)CC(C)(C)C1 (configuration not stated),-5.89% (inactive),
CCCc1ccc(C(=O)O)cc1,-0.983% (inactive),
CN1C(=O)OC(C)(C)C1=O,0.214% [at 54.9 µM] (inactive),
CC(C)(COP(=O)(O)OP(=O)(O)OC[C@H]1O[C@@H](n2cnc3c(N)ncnc32)[C@H](O)[C@@H]1OP(=O)(O)O)C(O)C(=O)NCCC(=O)NCCS (some centres not stated),-6.74% (inactive),
COc1cc2c(cc1OC)[C@@H](Cc1cc(OC)c(OC)c(OC)c1)[N+](C)(CCCOC(=O)CC/C=C/CCC(=O)OCCC[N+]1(C)CCc3cc(OC)c(OC)cc3[C@H]1Cc1cc(OC)c(OC)c(OC)c1)CC2 (some centres not stated),-6.61% (inactive),
NC(=O)CC[C@@H]1NC(=O)[C@H](Cc2ccccc2)NC(=O)[C@H](Cc2ccc(O)cc2)NC(=O)[C@@H](N)CSSC[C@@H](C(=O)N2CCC[C@H]2C(=O)N[C@@H](CCCN=C(N)N)C(=O)NCC(N)=O)NC(=O)[C@H](CC(N)=O)NC1=O,-5.64% (inactive),
N=C(N)c1ccc(/C=C/c2ccc(C(=N)N)cc2O)cc1,-11% (inactive),
CC1C(=O)CC2C3(C)CCC2(C(C)C(=O)O)C(=O)C13 (configuration not stated),-2.2% (inactive),
CN=C1C=CC(=C(c2ccc(N(C)C)cc2)c2ccc(N(C)C)cc2)C=C1,,20 µM (active)
CCCCCc1ccc(C)cc1O,,35.5 µM (active)
CCOc1ccc(NC(=S)Nc2ccc(OCC)cc2)cc1,-6.82% (inactive),
O=P(O)(O)OP(=O)(O)O,-5.25% (inactive),
O=C1c2ccccc2C(=O)C1c1ccc(Cl)cc1,-11.6% (inactive),
CN(C)C=Nc1c(I)cc(I)c(CCC(=O)O)c1I,-12.1% (inactive),
C#C[C@]1(O)CC[C@@H]2[C@H]3CCC4=CC(=O)CC[C@H]4[C@H]3C(=C)C[C@@]21CC,-8.19% (inactive),
NC(=S)N=Nc1ccc(NN=C(N)N)cc1,,44.7 µM (active)
CC(=O)N[C@@H]1C(O[C@H]2O[C@H](C(=O)O)C(O)[C@H](O)[C@H]2O)[C@H](O)[C@@H](CO)O[C@H]1O[C@@H]1C(C(=O)O)O[C@@H](O[C@H]2[C@H](O)[C@@H](CO)OC(O)[C@@H]2NC(C)=O)[C@H](O)[C@H]1O (some centres not stated),1.36% (inactive),
Oc1ccc(Cl)c2c1CCC2,-14.5% (inactive),
Cc1cccc(C)c1NC(=O)C1CCCCN1C (configuration not stated),3.96% (inactive),
